Experimental data: the antibiotic and cytotoxicity screens of Wong et al. (2023)
In all, about 39,000 compounds went through this assay and about 3,300 (8.5%) were called active. Only a selection was taken, and actives are over-represented in it overall.

Each compound was assayed on HepG2 (assay: cytotoxicity call (relative viability < 0.9)). Conditions: 10 µM.

SMILES | cytotoxicity call
Cc1ccc(S(=O)(=O)Nc2ccc3c(c2)C(=O)N([C@@H](C)CO)C[C@H](C)[C@@H](CN(C)S(=O)(=O)c2ccc(F)cc2)OCCCC[C@H](C)O3)cc1 | inactive
C[C@@H]1CCCCO[C@@H](CN(C)Cc2ccc(C(F)(F)F)cc2)[C@H](C)CN([C@H](C)CO)C(=O)c2cc(NC(=O)C3CCCCC3)ccc2O1 | inactive
COc1ccc(NC(=O)Nc2ccc3c(c2)CC(=O)N([C@@H](C)CO)C[C@H](C)[C@@H](CN(C)CC2CCCCC2)O3)cc1 | inactive
COS(=O)(=O)[O-].COc1cc(N)cn[n+]1-c1ccccc1 | active
C[C@H](CO)N1C[C@H](C)[C@H](CN(C)C(=O)NC2CCCCC2)Oc2c(NC(=O)Nc3ccc(C(F)(F)F)cc3)cccc2C1=O | active
COCCOC(=O)N1C(=O)[C@@]2(c3ccccc31)[C@H](C(=O)N1CCc3cc(OC)c(OC)cc3C1)[C@H]1C(=O)O[C@H](c3ccccc3)[C@H](c3ccccc3)N1[C@@H]2c1ccc(O)cc1 | inactive
Cc1noc(C)c1NC(=O)N(C)C[C@H]1OCCCC[C@@H](C)Oc2ccc(NC(=O)Nc3ccc(C(F)(F)F)cc3)cc2C(=O)N([C@@H](C)CO)C[C@H]1C | inactive
Cc1cc(Nc2cc(C)on2)nc([C@H]2CCN(C(=O)CN)C2)n1 | inactive
C[C@@H]1CN([C@H](C)CO)C(=O)c2cc(NC(=O)Nc3ccc(C(F)(F)F)cc3)ccc2O[C@@H](C)CCCCO[C@@H]1CN(C)Cc1ccc(Cl)c(Cl)c1 | inactive
C[C@@H]1CN([C@@H](C)CO)C(=O)Cc2cc(NC(=O)Cn3cnnn3)ccc2O[C@@H]1CN(C)S(=O)(=O)c1cn(C)cn1 | inactive
COc1ccc(S(=O)(=O)Nc2ccc3c(c2)C(=O)N([C@@H](C)CO)C[C@H](C)[C@@H](CN(C)S(=O)(=O)c2ccc(Cl)cc2)OCCCC[C@@H](C)O3)cc1 | inactive
O=C(CCCCCCC(=O)Nc1ccc([C@H]2O[C@@H](CSc3ccccn3)C[C@H](c3ccccc3)O2)cc1)NO | inactive
C[C@@H]1CN([C@H](C)CO)C(=O)c2cc(NC(=O)Nc3ccccc3)ccc2O[C@H]1CN(C)C(=O)Nc1ccc(C(F)(F)F)cc1 | inactive
O=C(O)CNc1ncccc1O | inactive
CCC(=O)N1CCC[C@H](C(=O)O)C1 | inactive
COc1cccc(S(=O)(=O)Nc2ccc3c(c2)OC[C@@H](C)N(C(=O)Cc2cccnc2)C[C@@H](C)[C@@H](OC)CN(C)C3=O)c1 | inactive
Cc1noc(C)c1NC(=O)Nc1ccc2c(c1)C(=O)N([C@@H](C)CO)C[C@H](C)[C@@H](CN(C)S(=O)(=O)c1ccc(Cl)cc1)OCCCC[C@H](C)O2 | inactive
C[C@H](CO)N1C[C@H](C)[C@@H](CN(C)S(=O)(=O)c2ccc(Cl)cc2)OCc2cnnn2CCCC1=O | inactive
O=C(O)C[C@H]1CC[C@@H]2[C@H](COC[C@@H](O)CN2S(=O)(=O)c2ccc(F)cc2)O1 | inactive
C[C@@H]1CN([C@@H](C)CO)C(=O)c2cc(NS(=O)(=O)c3cn(C)cn3)ccc2O[C@H]1CN(C)C(=O)Nc1ccc(F)cc1 | inactive
C[C@@H]1CN([C@H](C)CO)C(=O)c2cc(NC(=O)Nc3ccc4c(c3)OCO4)ccc2O[C@@H](C)CCCCO[C@@H]1CN(C)Cc1ccc(C(F)(F)F)cc1 | inactive
Cc1noc(C)c1NC(=O)N(C)C[C@@H]1OCCCC[C@H](C)Oc2ccc(NS(=O)(=O)c3ccc(F)cc3)cc2C(=O)N([C@@H](C)CO)C[C@@H]1C | inactive

SMILES | cytotoxicity call
COc1cc2c(cc1OC)C1Cc3ccc(OC)c(OC)c3CN1CC2 (stereo unspecified) | inactive
COCC(=O)Nc1ccc2c(c1)OC[C@H](C)N(C(=O)Cc1ccccn1)C[C@H](C)[C@@H](OC)CN(C)C2=O | inactive
CCCCC(CC)CN1CN(CC(CC)CCCC)CC(C)(N)C1 (stereo unspecified) | active
C[C@@H]1CCCCO[C@@H](CN(C)Cc2ccccc2)[C@H](C)CN([C@@H](C)CO)C(=O)c2cc(NS(=O)(=O)c3cccs3)ccc2O1 | inactive
COc1ccc(NC(=O)O[C@H]2[C@H](OC(=O)Nc3ccccc3-c3ccccc3)[C@@H](OC(=O)Nc3ccccc3-c3ccccc3)[C@@H](OC)O[C@@H]2COC(=O)NCCCCCC(=O)NO)cc1 | inactive
Cc1ccc(S(=O)(=O)Nc2ccc3c(c2)C(=O)N([C@@H](C)CO)C[C@H](C)[C@@H](CN(C)Cc2ccc(-c4ccccc4)cc2)O3)cc1 | inactive
C[C@H]1CN([C@@H](C)CO)C(=O)c2cccc(NC(=O)C3CCCCC3)c2O[C@H]1CN(C)Cc1ccc(Oc2ccccc2)cc1 | inactive
CCOn1ccnc1 | inactive
COc1c(-c2ccccc2)oc2c(ccc3ccoc32)c1=O | inactive
C[C@@H]1CCCCO[C@H](CN(C)S(=O)(=O)c2cn(C)cn2)[C@@H](C)CN([C@@H](C)CO)C(=O)c2cc(NC(=O)CCCN(C)C)ccc2O1 | inactive
CN(C)CCCNC(=O)C[C@@H]1CC[C@@H]2[C@H](COc3ccc(NC(=O)NC4CCCC4)cc3C(=O)N2C)O1 | inactive
C[C@@H]1CN([C@H](C)CO)C(=O)c2cc(NS(=O)(=O)c3ccc(F)cc3)ccc2O[C@H]1CN(C)S(C)(=O)=O | inactive
C[C@H]1CN([C@@H](C)CO)C(=O)c2cccc(NC(=O)c3nc4ccccc4s3)c2O[C@@H]1CN(C)Cc1ccc(C(=O)Nc2ccccc2N)cc1 | inactive
C[C@@H]1CN([C@@H](C)CO)C(=O)c2cc(NC(=O)Nc3ccccc3)ccc2O[C@@H](C)CCCCO[C@@H]1CN(C)Cc1ccc(C(F)(F)F)cc1 | active
COc1cccc(NC(=O)N[C@@H]2CC[C@H](CC(=O)N3CCN(C)CC3)O[C@H]2CO)c1 | inactive
c1ccc2c(c1)Cn1nnnc1-2 | inactive
CC(C)NCC(O)COc1ccc(CC(N)=O)cc1 (stereo unspecified) | inactive
O=C(C[C@@H]1C[C@@H]2c3cc(NS(=O)(=O)c4ccc(F)cc4)ccc3O[C@@H]2[C@H](CO)O1)NCc1ccncc1 | inactive
CCc1ccc(CCOc2ccc(CC3SC(=O)NC3=O)cc2)nc1.Cl (stereo unspecified) | inactive
COc1ccc(S(=O)(=O)N(C)C[C@H]2OCCCC[C@H](C)Oc3ccc(NC(=O)NC4CCCCC4)cc3C(=O)N([C@H](C)CO)C[C@H]2C)cc1 | inactive
C[C@H]1CN([C@@H](C)CO)C(=O)c2cccc(NS(=O)(=O)c3cn(C)cn3)c2O[C@@H]1CN(C)C(=O)Nc1ccc2c(c1)OCO2 | inactive
COc1ccc(NC(=O)Nc2ccc3c(c2)C(=O)N([C@H](C)CO)C[C@@H](C)[C@H](CN(C)Cc2ccc(C(F)(F)F)cc2)OCCCC[C@@H](C)O3)cc1 | active

SMILES | cytotoxicity call
C[C@@H]1CN([C@H](C)CO)C(=O)c2cc(C#Cc3ccccc3)cnc2O[C@@H]1CN(C)C(=O)CCN1CCCCC1 | inactive
C[C@H]1CN([C@@H](C)CO)C(=O)c2cc(NC(=O)Nc3ccc(C(F)(F)F)cc3)ccc2O[C@H]1CN(C)S(=O)(=O)c1ccc(Cl)cc1 | inactive
C[C@@H]1CN([C@@H](C)CO)C(=O)c2cccc(NS(=O)(=O)c3cccs3)c2O[C@H]1CN(C)S(=O)(=O)c1ccc(F)cc1 | inactive
C[C@@H]1CN([C@H](C)CO)C(=O)c2cccc(NC(=O)c3cnccn3)c2O[C@@H]1CN(C)Cc1ccccc1 | inactive
C[C@@H]1CCCCO[C@@H](CN(C)Cc2ccc3c(c2)OCO3)[C@@H](C)CN([C@H](C)CO)C(=O)c2cc(NC(=O)Nc3ccccc3)ccc2O1 | inactive
Cc1noc(C)c1S(=O)(=O)Nc1ccc2c(c1)C(=O)N([C@H](C)CO)C[C@H](C)[C@@H](CN(C)S(=O)(=O)c1cccs1)O2 | inactive
O=C(O)CCN1C(=O)NC2(CCCC2)C1=O | inactive
O=C(C[C@@H]1C[C@@H]2c3cc(NC(=O)c4ccc5c(c4)OCO5)ccc3O[C@@H]2[C@H](CO)O1)NCc1ccccn1 | inactive
C[C@H]1CCCCO[C@H](CN(C)C(=O)Nc2ccc(C(F)(F)F)cc2)[C@@H](C)CN([C@@H](C)CO)C(=O)c2cc(NC(=O)Nc3ccc(C(F)(F)F)cc3)ccc2O1 | active
O=C(C[C@@H]1C[C@H]2c3cc(NC(=O)Nc4ccccc4F)ccc3O[C@H]2[C@H](CO)O1)NCc1ccc(Oc2ccccc2)cc1 | inactive
O=C(N[C@H](c1ccc(Cl)cc1)c1ccccn1)C1CCN(CCOc2ccc(Cl)cc2Cl)CC1 | inactive
C[C@@H]1CN([C@H](C)CO)C(=O)Cc2cc(NC(=O)Nc3ccc(C(F)(F)F)cc3)ccc2O[C@@H]1CN(C)Cc1ccc2c(c1)OCO2 | active
CN1[C@@H]2c3ccc(-c4ccccc4)c(=O)n3C[C@H]1[C@H](CO)[C@H]2C(=O)NCCCN1CCOCC1 | inactive
Cn1cnc(S(=O)(=O)N2C[C@@H](O)COC[C@H]3O[C@H](CC(=O)NC4Cc5ccccc5C4)CC[C@@H]32)c1 | inactive
COc1ccccc1CN1C(=O)c2ccccc2[C@](Cc2ccccc2I)(C(=O)NCCCN(C)C)[C@@H]1c1ccc(CO)cc1 | active
COc1ccc(NC(=O)Nc2ccc3c(c2)C(=O)N([C@H](C)CO)C[C@@H](C)[C@@H](CN(C)S(C)(=O)=O)O3)cc1 | inactive
COc1ccc(NC(=O)N2C[C@H](O)COC[C@H]3O[C@@H](CC(=O)NC4Cc5ccccc5C4)CC[C@@H]32)cc1 | inactive
C[C@H]1CN([C@@H](C)CO)C(=O)Cc2cc(NC(=O)Nc3ccc4c(c3)OCO4)ccc2O[C@@H]1CN(C)Cc1ccc(-c2ccccc2)cc1 | active
C[C@@H]1CN([C@@H](C)CO)C(=O)c2c(c3ccccc3n2C)-c2ccccc2CO[C@H]1CN(C)Cc1ccccc1 | active
C[C@@H]1CN([C@H](C)CO)C(=O)c2cc(NS(=O)(=O)c3cn(C)cn3)ccc2O[C@@H](C)CCCCO[C@H]1CN(C)S(=O)(=O)c1ccc(F)cc1 | inactive
COC(=O)c1cnn2c(=O)cc(C)[nH]c12 | inactive
C[C@@H]1CCCCO[C@@H](CN(C)Cc2ccc3c(c2)OCO3)[C@@H](C)CN([C@@H](C)CO)C(=O)c2cc(NC(=O)Nc3ccc(C(F)(F)F)cc3)ccc2O1 | active
